According to PubChem BioAssay AID1347056 (Sanford-Burnham Center for Chemical Genomics, 2019):
Among all 360,000 compounds or so, about 3,600 (1%) were called active.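 The calls were made as follows: active = compounds whose plate-normalised and pattern-corrected inhibition of the luciferase reporter signal at the single screening dose is 50% or more; inactive = the rest.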 The list comes from a sample in which actives are over-represented; it also holds similar structures and randomly drawn compounds.

experiment: inhibitors of TROY-driven NF-kB signaling, primary screen, Q293 LMP1-TROYcd cells, NF-kB luciferase, uHTS (AID 1347056); settings: Q293 LMP1-TROYcd NF-kB luciferase reporter, 4 h; at 10 µM; active compounds read high

Compound | inhibition
CCCNC(=O)c1cc(C2CCCCN2S(=O)(=O)c2ccc(C#N)cc2)on1 (stereo not drawn) | -10.6% (inactive)
Cc1ccc(S(=O)(=O)N(CC(O)CN2C(=O)NC(C)(C)C2=O)c2cccc([N+](=O)[O-])c2)cc1 (stereo not drawn) | 4.48% (inactive)
C/C(=C\c1ccccc1)C1NC(=O)c2c(sc3c2CCCC3)N1 (stereo not drawn) | 67.6% (active)
CC1Cc2ccccc2N1S(=O)(=O)c1c(N)n(C)c(=O)n(C)c1=O (stereo not drawn) | 0.15% (inactive)
CNc1cc(-c2c(OC)cccc2OC)ncn1 | -15.5% (inactive)
COc1ccccc1/C=C/CN1CCC(CO)(Cc2ccccc2)CC1 | -1.26% (inactive)
O=C1CCCN1C(=O)COc1ccc([N+](=O)[O-])cc1 | 9.48% (inactive)
Nc1nc(NCc2ccccc2)n(-c2ccccc2)n1 | 11.4% (inactive)
COc1ccc(NC(=O)CCCNC(=O)Cn2cnc3sc4c(c3c2=O)CCCC4)cc1OC | -6.14% (inactive)
COc1cccc(-c2cnc3c(NC(C)=O)cc(-c4cccc(NC(C)=O)c4)cn23)c1 | 12.8% (inactive)
O=C(O)C1C2C=CC(C2)C1C(=O)N1CCN(CCO)CC1 (stereo not drawn) | -8.15% (inactive)
COCCNC(=O)CN1C(=O)CSc2ncccc21 | -20.5% (inactive)
O=C(Cn1c(-c2cscn2)nc2ccccc21)Nc1ccc(Cl)cc1 | 6.66% (inactive)
O=C(CSc1nc2[nH]ncc2c(=O)[nH]1)Nc1ccc(F)cc1 | -9.77% (inactive)
CC(=O)Nc1ccc(/C(C)=N/NC(=O)CN(c2ccccc2Br)S(C)(=O)=O)cc1 | 8.85% (inactive)
CCC1Nc2ncnc(N3CCN(c4ccccc4)CC3)c2N(Cc2ccc(Cl)cc2)C1=O (stereo not drawn) | 18.3% (inactive)
O=C(Nc1ccccc1)Nc1nnc(COc2ccccc2F)s1 | 53.5% (active)
Cc1cc(=O)c2ccc(NC(=O)c3ccccc3)cc2[nH]1 | -14.4% (inactive)
O=C(NC1CC1)c1cccc(Br)c1 | 79.2% (active)
CC1COc2ccccc2N1C(=O)c1cccnc1Cl (stereo not drawn) | 8% (inactive)

Compound | inhibition
CN(C)/C=C(\C#N)C(=O)c1cccnc1Oc1ccc(F)cc1F | -7.14% (inactive)
COCCCNC(=O)C1CCC(CNS(=O)(=O)c2ccc(OC)cc2)CC1 (stereo not drawn) | -8.61% (inactive)
COc1ccc(Br)cc1/C=N/Nc1ccc(S(=O)(=O)Nc2ccccc2C(=O)O)cc1[N+](=O)[O-] | 58% (active)
O=[N+]([O-])c1ccc(N2CCN(S(=O)(=O)c3ccccc3)CC2)cc1N1CCc2ccccc2C1 | -19.3% (inactive)
CCOc1c2ccc(C(=O)NC3CCCc4ccccc43)cc2nn1CC (stereo not drawn) | 2.7% (inactive)
CC1=C(C)CC(C(=O)NNC(=O)c2csc3c2CCC(C(C)(C)C)C3)C(C(=O)O)C1 (stereo not drawn) | -0.5% (inactive)
OCCNc1nc(Nc2ccc(Cl)c(Cl)c2)nc2ccccc12 | 68.4% (active)
O=C(Nc1cc(Cl)ccc1N1CCOCC1)c1ccc(N2CCCC2=O)cc1 | 70.3% (active)
COc1ccc(OC)c(NC(=O)CN(C)CCOc2ccc(Br)cc2)c1 | 9.37% (inactive)
CN(C)C(=S)Nc1ccc(Br)cc1Cl | 2.66% (inactive)
O=C(O)CN1c2cccc3cccc(c23)S1(=O)=O | 18% (inactive)
OC[C@@H]1CN(Cc2ccc(-c3ccccc3)cc2)C[C@H](n2cnc3c(NC4CCCC4)ncnc32)O1 | 52.3% (active)
CCc1ccc(NC(=O)C(C)OC(=O)/C=C/c2cccc([N+](=O)[O-])c2)cc1 (stereo not drawn) | 7.86% (inactive)
COc1cccc(OCC(=O)NCCS(=O)(=O)N2CCN(c3ccccc3)CC2)c1 | 17.7% (inactive)
CC(=O)c1c(C)[nH]c(C(=O)OCC(=O)Nc2sc3c(c2C#N)CCCC3)c1C | 52.3% (active)
COc1ccc(C(=O)Nc2c(N)nc(SCC(=O)Nc3ccc(C(C)=O)cc3)[nH]c2=O)cc1 | -11% (inactive)
C/C(CC(=O)NC(C)(C)C)=N\NC(=O)c1ccco1 | -29.8% (inactive)
O=C(Nc1ccc(-n2ccnc2P(=O)(O)c2ccccc2)cc1)c1ccccc1Br | -20.5% (inactive)
FC(F)(F)COc1nc(N2CCCCC2)nc(N2CCNCC2)n1 | -47.4% (inactive)
COC(=O)CCNc1ccc2c(c1)OCCO2 | 78.2% (active)

Compound | inhibition
C=CCSc1nc2c(c(=O)[nH]1)C(C(C)C)C(C#N)=C(N)O2 (stereo not drawn) | 9.46% (inactive)
OCCCNc1nccc(-c2cc(Nc3cccc(Cl)c3)ncn2)n1 | 54.1% (active)
CN1OC[C@@H]2CN(S(=O)(=O)c3cccc(C(F)(F)F)c3)[C@H](c3ccc(-c4cc5ccccc5o4)cc3)C[C@@H]21 | 64.2% (active)
CCN1CCN(c2ccc(S(=O)(=O)N3CCCCC3)cc2NC(=O)Cc2c(Cl)cccc2Cl)CC1 | 4.53% (inactive)
O=C(CCc1[nH]c2ccccc2c1Sc1ccccc1)N(CCO)CCO | 7.74% (inactive)
COc1ccc(/C(O)=C2/C(=O)C(=O)N(c3nc(C)c(C)s3)C2c2ccco2)cc1 (stereo not drawn) | -21.4% (inactive)
O=c1oc2ccccc2c(=O)c2ccccc12 | 4.31% (inactive)
O=C(CSc1ncnc2scc(-c3ccccc3)c12)NCc1ccc2c(c1)OCO2 | 22.3% (inactive)
O=C(Nc1cc(S(=O)(=O)N2CCOCC2)ccc1OCC(F)(F)F)c1ccc(N2CCCC2=O)cc1 | 1.27% (inactive)
CCOC(=O)CCCNC(=O)CN1C(=O)NC(CCc2ccccc2)C1=O (stereo not drawn) | -5.07% (inactive)
CCCn1c(C(Cc2ccccc2)NC(=O)COC)nc2ccccc21 (stereo not drawn) | -16.1% (inactive)
COc1ccc(CNC(=O)CN(c2ccc(OC)c(Cl)c2)S(=O)(=O)c2ccc(C)cc2)cc1 | -0.8% (inactive)
O=C(Nc1ccc(Cl)c(C(F)(F)F)c1)C1Cc2c(-c3ccccc3Oc3ccccc3)ccnc2O1 (stereo not drawn) | 16.3% (inactive)
Cn1cnc2c1c(=O)n(Cc1ccccc1C#N)c(=O)n2C | 2.82% (inactive)
COC(=O)c1cc(OC)c(OC)cc1NC(=O)CSc1ccc(C)cc1 | 21.1% (inactive)
CC(=O)c1cc2c(cc1NC(=O)Cn1nc(-c3ccc(F)cc3)ccc1=O)OCO2 | -13.6% (inactive)
Cc1ccc(NC(=O)C2CC(=O)N(c3ccc4c(c3)OCCO4)C2)cc1S(=O)(=O)N1CCCCCC1 (stereo not drawn) | 29.1% (inactive)
O=C1c2ccccc2C(Nc2ccc3c(c2)OCCO3)N1Cc1ccco1 (stereo not drawn) | 62% (active)
